Molecular target: ENO2
Assay: pooled miR-30 sensor sort-seq; sequence = guide strand
Conditions: shRNA
Also: reference of the scale not given here.

**Q.** With TGATGTATCGGGAAGGATCAGT as the sequence, how does the sensor-assay potency score (higher = more potent) read?
**A.** Its sensor-assay potency score (higher = more potent) is -0.0535.

**Q.** Which sensor-assay potency score (higher = more potent) does the source give for TTCTCTTGCTCCACCACAGAGA here?
**A.** Its sensor-assay potency score (higher = more potent) is -1.02.

**Q.** With TATGGTAGACCTCTGCACCTAG as the sequence, how does the sensor-assay potency score (higher = more potent) read?
**A.** The sensor-assay potency score (higher = more potent) was 0.499.

**Q.** How did the sensor-assay potency score (higher = more potent) turn out when TTGGATGGCTTCAGTGACCGAG was run?
**A.** The sensor-assay potency score (higher = more potent) was 0.159.

**Q.** Which sensor-assay potency score (higher = more potent) does the source give for TTTTGGGTTGGTCACTGTCAGG here?
**A.** Its sensor-assay potency score (higher = more potent) is -1.77.

**Q.** TTGGCTGTGAACTTGGACCAGG was tested. Which sensor-assay potency score (higher = more potent) did it give?
**A.** The sensor-assay potency score (higher = more potent) was -0.413.

**Q.** For TAGAGATCCACCTCCACTGTGG, which sensor-assay potency score (higher = more potent) is on record?
**A.** Its sensor-assay potency score (higher = more potent) is 0.0832.

**Q.** Which sensor-assay potency score (higher = more potent) does the source give for TAGACCTCTGCACCTAGTCGCA here?
**A.** Its sensor-assay potency score (higher = more potent) is -1.03.

**Q.** Which sensor-assay potency score (higher = more potent) does the source give for TTGAGCAGCAGACAGTTGCAGG here?
**A.** The sensor-assay potency score (higher = more potent) was -0.936.

**Q.** For TTTCTCTTGCTCCACCACAGAG, which sensor-assay potency score (higher = more potent) is on record?
**A.** Its sensor-assay potency score (higher = more potent) is -1.22.

**Q.** With TACATTGGCTGTGAACTTGGAC as the sequence, how does the sensor-assay potency score (higher = more potent) read?
**A.** The sensor-assay potency score (higher = more potent) was 0.428.

**Q.** With TTGTCCTTGATGACTCCCTTGA as the sequence, how does the sensor-assay potency score (higher = more potent) read?
**A.** The sensor-assay potency score (higher = more potent) was -0.328.

**Q.** How did the sensor-assay potency score (higher = more potent) turn out when TTGGATTTGTTCTCAGTCCCAT was run?
**A.** The sensor-assay potency score (higher = more potent) was 0.271.

**Q.** How did the sensor-assay potency score (higher = more potent) turn out when TCTAACACCTCAGCACACCAAC was run?
**A.** Its sensor-assay potency score (higher = more potent) is -0.842.

**Q.** With TATTTGTCCTTGATGACTCCCT as the sequence, how does the sensor-assay potency score (higher = more potent) read?
**A.** Its sensor-assay potency score (higher = more potent) is 0.308.

**Q.** For TAGTCCCTGACAAAGTCCTGGT, which sensor-assay potency score (higher = more potent) is on record?
**A.** Its sensor-assay potency score (higher = more potent) is -0.652.

**Q.** With TTGATGACTCCCTTGAGTGTAT as the sequence, how does the sensor-assay potency score (higher = more potent) read?
**A.** Its sensor-assay potency score (higher = more potent) is -0.705.

**Q.** Which sensor-assay potency score (higher = more potent) does the source give for ATTGGTGGCATCCTTGCCGTAT here?
**A.** The sensor-assay potency score (higher = more potent) was -0.654.

**Q.** How did the sensor-assay potency score (higher = more potent) turn out when TTGAGTGTATGGTAGACCTCTG was run?
**A.** Its sensor-assay potency score (higher = more potent) is -0.0986.

**Q.** TTCCTCAATTCTCATGAGCTGG was tested. Which sensor-assay potency score (higher = more potent) did it give?
**A.** The sensor-assay potency score (higher = more potent) was -0.892.

**Q.** For TTCAGTGACCGAGCCGATCTGG, which sensor-assay potency score (higher = more potent) is on record?
**A.** Its sensor-assay potency score (higher = more potent) is -0.433.

**Q.** With TTTGCCTAAGTAACGCTGTTTG as the sequence, how does the sensor-assay potency score (higher = more potent) read?
**A.** The sensor-assay potency score (higher = more potent) was -1.32.

**Q.** How did the sensor-assay potency score (higher = more potent) turn out when TTTGTCTCCATCCCTCAGCTCC was run?
**A.** Its sensor-assay potency score (higher = more potent) is -0.755.

**Q.** How did the sensor-assay potency score (higher = more potent) turn out when TATAGAGATCCACCTCCACTGT was run?
**A.** The sensor-assay potency score (higher = more potent) was -0.931.

Molecular target: ENPP7
Assay: as above
Conditions: shRNA

**Q.** How did the sensor-assay potency score (higher = more potent) turn out when TTTAGGGAGCAGCATCCCGTTT was run?
**A.** Its sensor-assay potency score (higher = more potent) is -1.36.

**Q.** With TTCATGTCCATGTCCTTGTTGT as the sequence, how does the sensor-assay potency score (higher = more potent) read?
**A.** Its sensor-assay potency score (higher = more potent) is -0.0468.

**Q.** Which sensor-assay potency score (higher = more potent) does the source give for TACATGTTGTGAACCACCCCGT here?
**A.** Its sensor-assay potency score (higher = more potent) is -0.259.

**Q.** For TTGAACTGGACGTTAATTCTCC, which sensor-assay potency score (higher = more potent) is on record?
**A.** The sensor-assay potency score (higher = more potent) was -0.264.

**Q.** Which sensor-assay potency score (higher = more potent) does the source give for TTGTCCACGGTCGTCATGCCGT here?
**A.** Its sensor-assay potency score (higher = more potent) is -1.22.

**Q.** TAGGGCAGCTTCACCTTGCTGG was tested. Which sensor-assay potency score (higher = more potent) did it give?
**A.** The sensor-assay potency score (higher = more potent) was -0.078.

**Q.** TTGTAGTTGTGTGCGATGCCTT was tested. Which sensor-assay potency score (higher = more potent) did it give?
**A.** The sensor-assay potency score (higher = more potent) was -0.915.

**Q.** How did the sensor-assay potency score (higher = more potent) turn out when TTGCGCGCGATGCTCTCCCGGA was run?
**A.** The sensor-assay potency score (higher = more potent) was -1.29.

**Q.** TCGCTCTCCACTCCGTCTCATT was tested. Which sensor-assay potency score (higher = more potent) did it give?
**A.** The sensor-assay potency score (higher = more potent) was -1.59.

**Q.** With TAGTCCAGGAGCTCAAACTCGA as the sequence, how does the sensor-assay potency score (higher = more potent) read?
**A.** Its sensor-assay potency score (higher = more potent) is -0.814.

**Q.** For TTGTAGACGTGGAGCTTGGGGT, which sensor-assay potency score (higher = more potent) is on record?
**A.** Its sensor-assay potency score (higher = more potent) is -0.738.

**Q.** For TTCTTGTAGACGTGGAGCTTGG, which sensor-assay potency score (higher = more potent) is on record?
**A.** The sensor-assay potency score (higher = more potent) was -0.97.

Molecular target: ENTHD1
Assay: as above
Conditions: shRNA

**Q.** For TAGAAAACAATATAGAGTGGGA, which sensor-assay potency score (higher = more potent) is on record?
**A.** Its sensor-assay potency score (higher = more potent) is 0.012.

**Q.** How did the sensor-assay potency score (higher = more potent) turn out when TACTTGACCAACATGCTGGTAA was run?
**A.** The sensor-assay potency score (higher = more potent) was 0.494.

**Q.** For TTTAACTCCTAACACTAGCATC, which sensor-assay potency score (higher = more potent) is on record?
**A.** Its sensor-assay potency score (higher = more potent) is -1.32.

Source: the OligoGym collection
